How the values were obtained:
Assay in all cases: log2 ratio of Biotin-Ahx-Ub-VS probe labelling (fragment/DMSO); higher = less target engagement (more negative = stronger competition), active = hit call of the paper (q ≤ 0.05, log2 ratio ≤ -1)
Conditions in all cases: compound concentration: 200 uM; treatment time: 3 h
USP34 = USP34 (UniProt Q70CQ2)
How it was run: (§1)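 Global-median-normalised Spectronaut label-free quantities were compared by unpaired t-test, and values are average log2 ratios of fragment over vehicle. Only proteins with ≥2 unique peptides were used. HEK293T lysate (495 µg per sample) was treated in triplicate with fragment at 200 µM or vehicle for 3 h and then with Biotin-Ahx-Ub-VS at 0.5 µM final for 1 h. Labelled DUBs were then NeutrAvidin-enriched, digested with LysC and trypsin, and run by diaPASEF LC-MS/MS.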

USP36 = target: T1, USP36 (UniProt Q9P275)
T1 sequence (whole entry): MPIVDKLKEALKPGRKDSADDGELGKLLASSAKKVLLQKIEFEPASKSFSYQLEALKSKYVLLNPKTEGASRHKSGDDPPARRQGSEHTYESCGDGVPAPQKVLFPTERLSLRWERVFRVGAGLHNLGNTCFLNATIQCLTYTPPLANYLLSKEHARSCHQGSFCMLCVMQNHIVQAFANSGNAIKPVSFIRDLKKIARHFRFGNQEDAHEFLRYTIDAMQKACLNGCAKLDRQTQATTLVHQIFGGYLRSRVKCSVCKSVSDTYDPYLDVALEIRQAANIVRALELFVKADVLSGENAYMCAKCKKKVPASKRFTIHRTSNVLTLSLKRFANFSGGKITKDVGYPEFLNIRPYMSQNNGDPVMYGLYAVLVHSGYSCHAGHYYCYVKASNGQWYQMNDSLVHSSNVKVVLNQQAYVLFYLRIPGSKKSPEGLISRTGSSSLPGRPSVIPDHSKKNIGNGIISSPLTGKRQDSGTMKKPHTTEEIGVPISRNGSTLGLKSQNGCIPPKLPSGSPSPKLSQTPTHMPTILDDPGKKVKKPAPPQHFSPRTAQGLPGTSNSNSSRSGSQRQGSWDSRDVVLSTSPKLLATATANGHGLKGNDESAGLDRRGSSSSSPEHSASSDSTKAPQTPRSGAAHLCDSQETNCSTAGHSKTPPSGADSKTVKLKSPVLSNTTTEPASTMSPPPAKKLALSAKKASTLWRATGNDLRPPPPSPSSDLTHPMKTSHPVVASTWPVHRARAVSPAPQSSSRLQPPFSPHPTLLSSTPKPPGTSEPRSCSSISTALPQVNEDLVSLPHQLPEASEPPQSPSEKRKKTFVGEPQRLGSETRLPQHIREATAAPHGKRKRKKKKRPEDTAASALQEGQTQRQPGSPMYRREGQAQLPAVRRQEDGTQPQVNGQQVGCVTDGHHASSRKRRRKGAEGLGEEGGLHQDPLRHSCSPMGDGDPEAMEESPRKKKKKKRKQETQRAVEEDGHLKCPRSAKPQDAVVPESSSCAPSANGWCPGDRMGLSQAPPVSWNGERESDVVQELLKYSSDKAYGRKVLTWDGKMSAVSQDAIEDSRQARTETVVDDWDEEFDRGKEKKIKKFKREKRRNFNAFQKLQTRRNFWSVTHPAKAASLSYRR
How it was run: as §1

USP38 = target: T2, USP38 (UniProt Q8NB14)
T2 sequence (whole entry): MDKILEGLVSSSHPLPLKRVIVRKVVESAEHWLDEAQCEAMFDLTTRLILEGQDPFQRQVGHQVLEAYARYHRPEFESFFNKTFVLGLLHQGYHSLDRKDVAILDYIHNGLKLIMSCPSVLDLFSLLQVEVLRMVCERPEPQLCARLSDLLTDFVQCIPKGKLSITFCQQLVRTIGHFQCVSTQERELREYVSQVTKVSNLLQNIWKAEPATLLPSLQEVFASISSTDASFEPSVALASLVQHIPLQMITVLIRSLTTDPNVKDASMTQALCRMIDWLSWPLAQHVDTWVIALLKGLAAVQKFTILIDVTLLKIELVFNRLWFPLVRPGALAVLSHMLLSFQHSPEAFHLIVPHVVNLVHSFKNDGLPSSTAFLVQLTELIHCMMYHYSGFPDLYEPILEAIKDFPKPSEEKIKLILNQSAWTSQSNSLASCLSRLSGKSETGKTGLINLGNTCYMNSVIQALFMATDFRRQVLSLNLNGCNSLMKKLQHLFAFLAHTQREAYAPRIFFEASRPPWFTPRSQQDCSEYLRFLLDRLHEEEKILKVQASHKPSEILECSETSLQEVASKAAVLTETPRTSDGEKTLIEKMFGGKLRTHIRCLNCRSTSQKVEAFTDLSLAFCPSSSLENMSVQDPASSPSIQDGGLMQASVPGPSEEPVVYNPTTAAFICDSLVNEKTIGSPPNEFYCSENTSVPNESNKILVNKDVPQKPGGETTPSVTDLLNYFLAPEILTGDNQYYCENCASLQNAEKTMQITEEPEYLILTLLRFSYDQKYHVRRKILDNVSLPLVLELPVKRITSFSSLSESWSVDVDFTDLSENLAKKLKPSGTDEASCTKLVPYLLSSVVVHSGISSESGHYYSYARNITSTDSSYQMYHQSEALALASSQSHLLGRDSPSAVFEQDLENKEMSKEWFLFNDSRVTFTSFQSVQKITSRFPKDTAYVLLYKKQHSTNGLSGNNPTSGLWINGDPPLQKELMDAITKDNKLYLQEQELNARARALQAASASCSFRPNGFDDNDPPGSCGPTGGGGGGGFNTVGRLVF
How it was run: as §1

USP39 = target: T3, USP39 (UniProt Q53GS9)
T3 sequence (whole entry): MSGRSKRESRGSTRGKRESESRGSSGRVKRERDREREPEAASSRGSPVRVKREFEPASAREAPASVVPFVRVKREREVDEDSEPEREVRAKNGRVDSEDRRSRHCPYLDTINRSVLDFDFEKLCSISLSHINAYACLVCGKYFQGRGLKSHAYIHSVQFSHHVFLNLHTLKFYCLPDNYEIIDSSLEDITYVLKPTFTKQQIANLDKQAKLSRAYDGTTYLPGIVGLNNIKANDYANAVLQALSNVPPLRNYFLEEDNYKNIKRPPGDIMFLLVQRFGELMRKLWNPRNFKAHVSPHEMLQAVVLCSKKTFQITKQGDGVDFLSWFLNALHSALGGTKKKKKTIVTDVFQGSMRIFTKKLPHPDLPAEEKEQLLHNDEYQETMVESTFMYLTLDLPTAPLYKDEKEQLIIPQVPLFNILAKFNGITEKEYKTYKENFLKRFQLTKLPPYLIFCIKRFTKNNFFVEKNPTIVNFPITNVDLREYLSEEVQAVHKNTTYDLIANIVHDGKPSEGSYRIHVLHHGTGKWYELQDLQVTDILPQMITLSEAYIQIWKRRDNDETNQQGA
How it was run: as §1

USP4 = target: T4, USP4 (UniProt Q13107)
T4 sequence (whole entry): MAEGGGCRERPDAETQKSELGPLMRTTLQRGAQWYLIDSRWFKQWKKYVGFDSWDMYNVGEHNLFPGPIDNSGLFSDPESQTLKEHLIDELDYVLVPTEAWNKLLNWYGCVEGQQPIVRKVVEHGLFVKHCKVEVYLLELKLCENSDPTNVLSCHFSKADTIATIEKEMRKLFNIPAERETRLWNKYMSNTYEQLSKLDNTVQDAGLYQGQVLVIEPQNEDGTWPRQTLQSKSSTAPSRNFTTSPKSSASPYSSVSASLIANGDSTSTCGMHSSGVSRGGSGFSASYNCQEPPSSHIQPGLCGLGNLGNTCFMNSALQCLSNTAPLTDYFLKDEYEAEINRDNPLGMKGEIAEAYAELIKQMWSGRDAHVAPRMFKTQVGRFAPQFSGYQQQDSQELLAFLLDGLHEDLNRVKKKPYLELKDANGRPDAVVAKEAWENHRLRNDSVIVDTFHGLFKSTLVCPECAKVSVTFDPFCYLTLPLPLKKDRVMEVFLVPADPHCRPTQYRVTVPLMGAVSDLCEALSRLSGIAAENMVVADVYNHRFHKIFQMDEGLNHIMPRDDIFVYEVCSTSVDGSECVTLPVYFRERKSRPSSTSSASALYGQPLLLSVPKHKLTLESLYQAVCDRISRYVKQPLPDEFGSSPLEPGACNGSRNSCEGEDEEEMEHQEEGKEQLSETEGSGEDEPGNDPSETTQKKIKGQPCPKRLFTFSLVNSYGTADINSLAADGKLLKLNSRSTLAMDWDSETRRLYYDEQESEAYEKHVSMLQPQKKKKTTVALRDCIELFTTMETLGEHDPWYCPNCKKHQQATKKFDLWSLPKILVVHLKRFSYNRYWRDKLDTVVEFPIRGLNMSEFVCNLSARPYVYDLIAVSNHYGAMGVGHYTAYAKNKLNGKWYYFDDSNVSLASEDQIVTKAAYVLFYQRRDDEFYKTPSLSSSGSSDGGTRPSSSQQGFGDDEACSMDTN
How it was run: as §1

Measured: log2 ratio of Biotin-Ahx-Ub-VS probe labelling

Sequence of USP34 (Q70CQ2 whole entry, the tested form may be a part): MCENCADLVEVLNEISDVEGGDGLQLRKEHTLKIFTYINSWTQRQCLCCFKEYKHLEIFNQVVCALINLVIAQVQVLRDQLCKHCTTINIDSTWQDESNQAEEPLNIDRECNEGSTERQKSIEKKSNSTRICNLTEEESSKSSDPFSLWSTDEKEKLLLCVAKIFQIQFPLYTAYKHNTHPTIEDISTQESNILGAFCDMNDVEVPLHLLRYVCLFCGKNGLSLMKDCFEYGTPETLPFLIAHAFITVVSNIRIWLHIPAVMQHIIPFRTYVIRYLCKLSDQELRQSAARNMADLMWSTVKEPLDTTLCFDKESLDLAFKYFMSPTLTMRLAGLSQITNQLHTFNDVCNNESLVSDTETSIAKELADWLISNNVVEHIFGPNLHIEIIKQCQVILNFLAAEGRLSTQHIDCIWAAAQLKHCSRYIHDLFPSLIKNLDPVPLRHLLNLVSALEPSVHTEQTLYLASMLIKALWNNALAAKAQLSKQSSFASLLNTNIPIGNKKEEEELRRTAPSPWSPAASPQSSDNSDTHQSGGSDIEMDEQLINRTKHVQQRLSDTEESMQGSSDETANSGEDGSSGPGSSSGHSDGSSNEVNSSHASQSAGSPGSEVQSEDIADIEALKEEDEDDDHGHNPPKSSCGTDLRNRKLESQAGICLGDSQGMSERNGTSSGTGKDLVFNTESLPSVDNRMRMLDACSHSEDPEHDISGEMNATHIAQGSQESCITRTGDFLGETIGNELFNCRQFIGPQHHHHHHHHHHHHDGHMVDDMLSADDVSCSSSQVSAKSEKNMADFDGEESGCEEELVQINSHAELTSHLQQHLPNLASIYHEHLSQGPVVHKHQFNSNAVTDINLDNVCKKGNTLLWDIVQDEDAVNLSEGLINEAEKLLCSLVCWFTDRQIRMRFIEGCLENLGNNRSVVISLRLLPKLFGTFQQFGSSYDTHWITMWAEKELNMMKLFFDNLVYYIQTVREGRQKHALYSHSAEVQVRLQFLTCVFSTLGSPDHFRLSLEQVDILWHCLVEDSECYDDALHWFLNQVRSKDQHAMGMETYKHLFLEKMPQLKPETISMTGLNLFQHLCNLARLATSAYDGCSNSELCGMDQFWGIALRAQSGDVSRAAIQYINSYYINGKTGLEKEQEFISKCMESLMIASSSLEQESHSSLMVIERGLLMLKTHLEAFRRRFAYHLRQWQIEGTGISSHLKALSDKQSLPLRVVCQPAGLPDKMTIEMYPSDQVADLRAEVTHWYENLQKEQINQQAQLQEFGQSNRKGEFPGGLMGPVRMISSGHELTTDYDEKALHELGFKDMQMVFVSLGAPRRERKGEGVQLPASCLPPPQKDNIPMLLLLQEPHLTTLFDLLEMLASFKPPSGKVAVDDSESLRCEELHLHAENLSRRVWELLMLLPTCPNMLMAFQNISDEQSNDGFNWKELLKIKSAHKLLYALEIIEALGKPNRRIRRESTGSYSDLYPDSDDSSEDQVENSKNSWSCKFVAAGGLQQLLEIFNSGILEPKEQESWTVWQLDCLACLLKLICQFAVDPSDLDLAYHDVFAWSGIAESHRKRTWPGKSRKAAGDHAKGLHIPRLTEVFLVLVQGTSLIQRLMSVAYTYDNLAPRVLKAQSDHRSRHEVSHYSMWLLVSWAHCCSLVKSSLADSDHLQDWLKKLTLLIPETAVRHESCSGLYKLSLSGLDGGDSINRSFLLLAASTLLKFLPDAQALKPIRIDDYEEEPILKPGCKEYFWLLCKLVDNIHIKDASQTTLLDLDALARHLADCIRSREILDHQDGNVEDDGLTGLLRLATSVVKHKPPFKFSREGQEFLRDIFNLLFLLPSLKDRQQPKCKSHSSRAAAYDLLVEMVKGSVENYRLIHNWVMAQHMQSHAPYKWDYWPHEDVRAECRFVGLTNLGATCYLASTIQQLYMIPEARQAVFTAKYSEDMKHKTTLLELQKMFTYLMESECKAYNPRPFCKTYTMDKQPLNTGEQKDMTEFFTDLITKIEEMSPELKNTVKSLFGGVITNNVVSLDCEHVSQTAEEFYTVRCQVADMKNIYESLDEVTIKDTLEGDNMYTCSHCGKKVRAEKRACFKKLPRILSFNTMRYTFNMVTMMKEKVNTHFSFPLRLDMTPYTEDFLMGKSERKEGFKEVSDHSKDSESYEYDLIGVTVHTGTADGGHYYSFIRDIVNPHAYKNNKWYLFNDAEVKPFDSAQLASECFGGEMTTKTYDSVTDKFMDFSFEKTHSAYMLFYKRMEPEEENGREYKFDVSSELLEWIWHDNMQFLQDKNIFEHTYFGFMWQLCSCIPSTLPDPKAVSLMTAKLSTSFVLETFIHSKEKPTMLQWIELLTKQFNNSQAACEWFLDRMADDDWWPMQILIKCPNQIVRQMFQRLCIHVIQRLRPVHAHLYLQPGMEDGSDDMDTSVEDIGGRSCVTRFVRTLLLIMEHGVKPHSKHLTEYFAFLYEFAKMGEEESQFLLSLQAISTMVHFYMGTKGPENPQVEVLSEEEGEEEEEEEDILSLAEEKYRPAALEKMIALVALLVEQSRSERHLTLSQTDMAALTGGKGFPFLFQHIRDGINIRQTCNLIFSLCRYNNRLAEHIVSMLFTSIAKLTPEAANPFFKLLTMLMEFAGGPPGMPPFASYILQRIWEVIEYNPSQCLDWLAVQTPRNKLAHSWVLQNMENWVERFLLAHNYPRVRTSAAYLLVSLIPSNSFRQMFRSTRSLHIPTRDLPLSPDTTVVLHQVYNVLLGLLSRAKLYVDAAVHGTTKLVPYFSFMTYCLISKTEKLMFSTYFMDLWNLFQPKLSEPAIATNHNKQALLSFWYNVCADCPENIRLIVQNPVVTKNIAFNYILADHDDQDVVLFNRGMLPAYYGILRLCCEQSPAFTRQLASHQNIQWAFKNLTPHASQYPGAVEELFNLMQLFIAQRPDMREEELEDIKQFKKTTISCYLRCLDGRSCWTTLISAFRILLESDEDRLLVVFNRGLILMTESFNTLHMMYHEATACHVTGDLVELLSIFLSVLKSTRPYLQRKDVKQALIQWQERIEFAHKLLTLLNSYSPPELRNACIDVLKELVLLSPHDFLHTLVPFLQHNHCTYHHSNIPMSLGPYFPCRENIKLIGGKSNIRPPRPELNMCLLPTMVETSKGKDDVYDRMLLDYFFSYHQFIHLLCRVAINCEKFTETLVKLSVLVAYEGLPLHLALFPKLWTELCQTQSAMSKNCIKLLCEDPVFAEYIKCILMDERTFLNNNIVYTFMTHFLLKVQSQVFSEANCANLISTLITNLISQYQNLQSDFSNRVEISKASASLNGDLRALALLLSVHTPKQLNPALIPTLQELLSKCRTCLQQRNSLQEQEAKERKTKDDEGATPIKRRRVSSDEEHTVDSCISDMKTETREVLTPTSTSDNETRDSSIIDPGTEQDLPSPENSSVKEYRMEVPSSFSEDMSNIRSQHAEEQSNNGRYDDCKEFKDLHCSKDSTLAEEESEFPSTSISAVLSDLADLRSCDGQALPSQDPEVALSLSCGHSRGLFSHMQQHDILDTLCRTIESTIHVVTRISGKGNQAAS

Cc1ccccc1CN(C)C(=O)CCl
inactive: USP34 -0.547 | USP36 -0.347 | USP38 -0.741 | USP39 -0.049 | USP4 -0.831

Source: the supplement of paper PMC11732987, “Enantioselective OTUD7B fragment discovery through chemoproteomics screening and high-throughput optimisation” (Communications Chemistry, 2025)
